NFkB SMM = binders of human NF-kappa-B p105; P19838; Small molecule microarray, anti-His fluorescence binding; calls only; 17,000 tested, 1.3% active;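 active means spot fluorescence over background significantly raised, with a chance value under 7% in all four replicate spots of the compound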;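 further: probe protein is his-tagged human p50 processed subunit at 1 µg/ml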
Target sequence (P19838 1-433 limits assumed): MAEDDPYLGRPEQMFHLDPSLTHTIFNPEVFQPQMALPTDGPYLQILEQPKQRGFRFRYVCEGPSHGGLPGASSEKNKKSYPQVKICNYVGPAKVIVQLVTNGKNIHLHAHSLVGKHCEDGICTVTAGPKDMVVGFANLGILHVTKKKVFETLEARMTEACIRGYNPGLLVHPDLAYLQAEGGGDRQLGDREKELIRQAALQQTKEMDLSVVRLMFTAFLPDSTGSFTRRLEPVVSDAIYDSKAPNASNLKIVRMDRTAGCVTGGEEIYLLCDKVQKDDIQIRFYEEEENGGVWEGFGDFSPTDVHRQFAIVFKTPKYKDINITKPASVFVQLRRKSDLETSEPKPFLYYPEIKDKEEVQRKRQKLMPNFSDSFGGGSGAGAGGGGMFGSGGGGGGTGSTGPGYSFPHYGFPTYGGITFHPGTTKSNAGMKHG
STAT3 binder = binders of human STAT3. Small molecule microarray, His-STAT3 binding, anti-His fluorescence. 17,000 tested, 0.2% active. P40763. AID 624138. calls only;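 active means compounds whose four printed spots each show fluorescence over background unusually high for their array block, chance value under 7%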
c-Myc SMM = c-Myc (human) binding; calls only; small molecule microarray, His-c-Myc binding, anti-His fluorescence; AID 624141; P01106; 17,000 tested, 1.5% active;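 active means spot fluorescence over background with P-value below 7% in all four replicate spots, showing protein binding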
mut p53 SMM = binds human mutant p53 on microarray; 17,000 tested, 0.4% active; small molecule microarray binding, anti-GST fluorescence; calls only;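 active means compounds whose four printed spots each glow above background more than chance allows, each with a p-value under 7%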
p53 PUMA act = re-activators of the mutant p53 pathway; 28,000 tested, 1.5% active; SW480 PUMA-promoter luciferase, p53 mutant reactivation; activation, % at 9.98 µM; AID 624151; in the data active means activation above about 52%
Large screens that a line does not name were inactive. Most compounds without a hit are left out; they make up all but 2.8% or so of the library.

COC1=CC(=O)OC(/C=C/c2ccccc2)C1 (stereo not drawn)	p53 PUMA act 90
Cc1ccc2c(c1)-c1cc(C)nn1C(c1cccnc1)N2 (stereo not drawn)	none (no result: NFkB SMM, STAT3 binder, c-Myc SMM, mut p53 SMM)
CC(CO)NC(=O)C1C=C2c3cccc4[nH]cc(c34)CC2N(C)C1 (stereo not drawn)	c-Myc SMM active
COc1ccc(CN2CCN(CCO)CC2)c(OC)c1C	none
Cc1cc(SCc2sc(-c3ccc(C(F)(F)F)c(F)c3)nc2C)ccc1OCC(=O)O	c-Myc SMM active
CCOC(=O)[C@@H]1[C@@H]2NC(=O)N(C)[C@@]1(COCc1ccc(OC)cc1)Oc1ccccc12	none (no result: p53 PUMA act)

Assay outcomes as filed in PubChem.
